Pf growth 96h: Primary qHTS for delayed death inhibitors of the malarial parasite plastid, 96 hour incubation; 6.9% of 320,000 active; Potency, µM (highest dose often 28.7 µM), hits mostly inhibitors; P. falciparum luciferase reporter growth, 96 h
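Luminescence readout: decreased luciferase signal marks inhibited growth of reporter-expressing P. falciparum in infected red cells (2% hematocrit, 0.05% parasitemia final), exposed to compound two generations (96 h, 37 C, 5% CO2).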
CHX counter: Cycloheximide Counterscreen for Small Molecule Inhibitors of Shiga Toxin; cell reporter, cycloheximide protein synthesis inhibition counterscreen; max response, %; 12% of 300,000 active; in the data active = max response mostly above about 13%, no sharp cut-off; inactive = mostly below about 14%; also: read at 38.3 µM for the half of the compounds with a filed dose
Pf growth 48h: Primary qHTS for delayed death inhibitors of the malarial parasite plastid, 48 hour incubation; 5.9% of 310,000 active; P. falciparum luciferase growth in erythrocytes, 48 h; Potency, µM (doses to about 28.7 µM), hits mostly inhibitors
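Luciferase-expressing P. falciparum in infected erythrocytes (2% hematocrit, 0.1% parasitemia final) in RPMI 1640/0.5% Albumax were exposed to compound for 48 hours at 37 C, 5% CO2; growth read as luminescence.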
Shiga inhibitor: A qHTS for Small Molecule Inhibitors of Shiga Toxin. 9.2% of 290,000 active. AID 2315, 2010. Vero cells, Shiga toxin protein synthesis inhibition reporter. inhibition, % at 38.7 µM; in the data active = inhibition mostly above about 28%, no sharp cut-off; inactive = mostly below about 43%
NS1 inh: qHTS Assay for Inhibitors of Influenza NS1 Protein Function | Potency, µM (doses to about 46.1 µM) | 0.4% of 270,000 active | AID 2326, 2010; calls by dose curve; also: actives are rising curves; nearly all actives have a fitted effect of over 50% in size
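In this qHTS, NS1 from influenza A is expressed in budding yeast, where it slows growth. Cells are switched from glucose to 2% galactose medium (pH 6.0, -URA), treated with compound, and growth recovery is read at OD600.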
Each line names hits and unclear results; the compound was inactive in the other large screens. A selection: hits, their analogues and other compounds. The true share with any hit is near 21%. Unless noted, calls follow the shape of the dose curve; as a rule, active = well fitted inhibition curve with a large enough effect; inconclusive = small, poorly fitted or top-dose-only effect, or another doubt; inactive = no such curve, though single readings can be large or run the other way.

CC(=O)Oc1cc2c(C(=O)NCc3ccncc3)c(C)oc2c2ccccc12	Pf growth 96h inconclusive, CHX counter 8.6
Cc1cc(C(=O)N/N=C/c2ccncc2)c2ccccc2n1	none
COc1ccc(CCC(=O)NCCc2ccc(Cl)cc2)cc1	none
COc1ccc(N(CC(=O)NCc2ccccc2)C(=O)CCC(=O)Nc2cc(C)ccn2)c(OC)c1	Pf growth 96h 0.47µM, Pf growth 48h 1.7µM
Cc1sc2ncnc(Sc3ccccc3C(=O)Nc3ccc(C#N)cc3)c2c1C	Pf growth 96h inconclusive, Pf growth 48h 10µM
CC(c1ccon1)N(C)C(=O)CCc1nnc(CCCCc2ccccc2)o1 (stereo not drawn)	Pf growth 96h inconclusive
COCC(=O)N1CCC(n2nnc3cc(C(F)(F)F)ccc32)CC1	Pf growth 96h 5.2µM
COc1ccc(/C=C/C(=O)O)cc1S(=O)(=O)N1CCCCC1	none
CCCCc1nc2cc(C(=O)N3CCN(c4cnccn4)CC3)ccc2o1	none
CCOc1ccc2nc(N(CCCN(C)C)C(=O)c3ccc(S(=O)(=O)N4CCc5ccccc5C4)cc3)sc2c1	Pf growth 96h inconclusive, Pf growth 48h inconclusive
Cn1c(N/N=C/c2cc3ccccc3nc2Cl)nc2ccccc21	Pf growth 96h inconclusive, Pf growth 48h inconclusive, Shiga inhibitor 77.6
Cc1cc(N2CCC(C)CC2)nc2cccc(O)c12	Pf growth 96h 12µM (no result: Pf growth 48h)
O=C(c1cc(-c2cccc(Cl)c2)nc2ccccc12)N1CCCC1	Pf growth 48h inconclusive
CCN(CC)c1nc2nonc2nc1N(CC)CC	Pf growth 96h 4.7µM
C=CCNC(=O)CCc1nnc(C2(c3ccc(Cl)cc3)CCC2)o1	CHX counter 55.4, Pf growth 48h inconclusive, Shiga inhibitor 85.0
N#C/C(=C/Nc1ccccc1C(=O)O)C(N)=O	Pf growth 96h inconclusive, Pf growth 48h inconclusive
Cc1cccc([C@@H]2[C@@H]3C(=O)N(Cc4ccccc4)C(=O)[C@@H]3[C@]3(Cc4ccc(Cl)cc4)C(=O)N(c4cccc(Br)c4)C(=O)N23)c1	Pf growth 96h inconclusive, Pf growth 48h inconclusive
O=C(Nc1ccccc1-c1nnc(SCc2ccccc2)o1)c1ccccc1	Pf growth 96h inconclusive, Pf growth 48h inconclusive
C/C(=N\Nc1nc(N)cc(Cl)n1)c1cccc(N)c1	CHX counter 52, Shiga inhibitor 39
COc1ccc2oc(=O)c(C(=O)Nc3ccccc3O)cc2c1	CHX counter 36
COc1ccc(NS(=O)(=O)c2cccs2)c(OC)c1	none
Cc1cccc(NC(=O)CCNC(=O)c2ccco2)c1	none
CCN1CCN(c2nc(-c3ccncc3)nc3ccccc23)CC1	Pf growth 96h 7.4µM, Pf growth 48h 9.3µM
CCc1ccc(NC(=O)NCCN2CCN(c3ccc(OC)cc3)CC2)cc1	Pf growth 96h 13µM
CC1Sc2ccc(S(=O)(=O)N3CCC(C(=O)N(C)Cc4ccccc4)CC3)cc2NC1=O (stereo not drawn)	Pf growth 96h 5.86µM, Pf growth 48h 9.28µM
CC(C)(C)OC(=O)NC(Cc1ccccc1)C(=O)NC1COC2CC(n3cc(F)c(=O)[nH]c3=O)OC12 (stereo not drawn)	none (no result: Pf growth 96h, Pf growth 48h, NS1 inh)
COC(=O)C1C(=O)c2c([nH]c(C(=O)OCC3CCCO3)c2C)CC1C (stereo not drawn)	Pf growth 96h inconclusive, CHX counter 22.9, Shiga inhibitor 57.6
CCC(=O)N1CCN(CCN=Cc2c(O)n(C)c(=O)n(C)c2=O)CC1	none
C(=N\NC1=NCCCCC1)/c1c[nH]c2ccccc12	CHX counter 20.9
COCC(C)NC(=O)c1cc(-c2ccc(OC)c(OC)c2)on1 (stereo not drawn)	Pf growth 96h inconclusive
COC(=O)CNC(=O)CCc1nnc(C2(c3ccc(Cl)cc3)CCC2)o1	CHX counter 45.2, Shiga inhibitor 39.1
O=C(N/N=C/c1ccncc1)c1cccc(NC(=O)c2ccccc2Cl)c1	Pf growth 48h inconclusive
CCN(CC(=O)NCc1cccs1)C(=O)/C=C/c1cc(Br)ccc1OC(F)F	Pf growth 96h 10.4µM, Pf growth 48h inconclusive (no result: CHX counter, Shiga inhibitor, NS1 inh)
O=c1c(-c2nnc(SCc3ccc(Cl)cc3)o2)cccn1Cc1ccccc1	Pf growth 96h 13µM, Pf growth 48h inconclusive
CC(C)Cn1c(=O)c(C(=O)NCc2ccc3c(c2)OCO3)c(O)c2ccccc21	Pf growth 96h inconclusive, Pf growth 48h inconclusive
CN(C(=O)COC(=O)c1ccc(Br)c([N+](=O)[O-])c1)c1c(N)n(Cc2ccccc2)c(=O)[nH]c1=O	none (no result: CHX counter, Shiga inhibitor, NS1 inh)
Cc1cc(C)nc(SCc2ccc(C(=O)NNC(=O)Nc3cccc(Cl)c3)cc2)n1	NS1 inh inconclusive
O=C(N/N=C/c1cccc([N+](=O)[O-])c1)c1ccccc1-n1cccc1	Shiga inhibitor 28 (no result: NS1 inh)
Cc1ccccc1Cn1c(=O)n(-c2ccccc2)c(=O)c2ccc(C(=O)NCc3ccco3)cc21	Pf growth 96h 8.28µM
CC(C)(C)S(=O)(=O)c1cnc2c(-c3ccsc3)cnn2c1N	CHX counter 49 (no result: NS1 inh)
C/C(=N\NC(=O)CSc1nc(C)cc(C)n1)c1cccc([N+](=O)[O-])c1	none
Cc1cccc(C)c1NC(=O)C(=O)NCCc1c[nH]c2ccccc12	Pf growth 96h inconclusive, Pf growth 48h 5.2µM (no result: NS1 inh)
CCOC(=O)[C@@H]1[C@H]2COc3ccc(Br)cc3[C@H]2N2C(=O)N(c3ccc(F)cc3)C(=O)[C@@]12C	Pf growth 96h inconclusive, Pf growth 48h 5.9µM
COC(=O)C1=C(C)N(Cc2ccccc2)C(=NCc2cc(OC)c(OC)c(OC)c2)N[C@H]1c1ccc(Br)cc1	none
Cc1ccc(C(=O)N2N=C(c3cccc(NS(C)(=O)=O)c3)CC2c2cccs2)cc1 (stereo not drawn)	Pf growth 96h inconclusive, NS1 inh inconclusive
Cc1cc(N/N=C/c2ccc(O)cc2O)nc(-n2nc(C)cc2C)n1	Pf growth 96h inconclusive, Pf growth 48h 1.9µM
CC12CN3CCN(CC(C3)/C1=N/NC(=O)Nc1ccccc1)C2	Pf growth 96h inconclusive, CHX counter 24.9
Cc1cccc([C@@H]2[C@@H]3C(=O)N(Cc4ccccc4)C(=O)[C@@H]3[C@]3(Cc4ccccc4)C(=O)N(c4cccc(Cl)c4)C(=O)N23)c1	Pf growth 96h 11.7µM, Pf growth 48h 4.65µM (no result: CHX counter, Shiga inhibitor, NS1 inh)
Cc1csc(=O)n1CCC(=O)OCC(=O)N(CC(C)C)c1c(N)n(Cc2ccccc2)c(=O)[nH]c1=O	Pf growth 96h inconclusive
O=C(CSc1nnc(NC2CCCCC2)s1)N1CCOCC1	none (no result: CHX counter, Shiga inhibitor, NS1 inh)
Cc1ccccc1NC(=O)Cn1nc(-c2ccccc2)nc1-c1ccccc1	none
Cc1sc2ncnc(SCC(=O)N(C(C)C)C(C)C)c2c1C	none
O=C(NCCc1c[nH]c2ccccc12)Nc1ccccc1	CHX counter 24
CC12CCC(c3c(CO)nn(-c4ccccc4)c31)C2(C)C (stereo not drawn)	Pf growth 96h 10µM, Pf growth 48h inconclusive
COc1ccc([N+](=O)[O-])cc1/C=N/Nc1nn[nH]n1	none (no result: NS1 inh)
Cc1cccc(-c2cccc(NC(=O)C3CCCN(C(=O)c4csc(C)n4)C3)c2)c1 (stereo not drawn)	Pf growth 96h inconclusive, CHX counter 17, Pf growth 48h inconclusive, Shiga inhibitor 46
CC(C)(C)c1nc2c(Br)cc(Br)cc2c(=O)o1	Pf growth 96h 0.37µM
CN1CCN(c2ccc(NC(=O)Cc3ccccc3)cc2)CC1	CHX counter 55, Shiga inhibitor 75 (no result: Pf growth 96h)
COc1ccc2nc(/N=C/c3c(C)[nH]n(-c4ccc(C)cc4C)c3=O)sc2c1	Pf growth 96h inconclusive
Cc1ccnc(NC(=O)Cn2cc([N+](=O)[O-])cn2)c1	CHX counter 43, Shiga inhibitor 89 (no result: NS1 inh)

Assay outcomes (PubChem)
